# Reference: PubChem BioAssay AID485360 (National Center for Advancing Translational Sciences (NCATS), 2010)
# About 1,500 (0.65%) of roughly 230,000 compounds were called active. About 3% were inconclusive and are not listed. Calls follow the shape of the dose curve; as a rule, active = well fitted inhibition curve with a large enough effect; inconclusive = small, poorly fitted or top-dose-only effect; inactive = no such curve, though single readings can be large or run the other way. What follows is part of a selection rich in actives, with near analogues and random picks from the rest. Where a call stands in place of a potency, no number is given.
# Target: Lethal(3)malignant brain tumor-like protein 1 (Homo sapiens) (UniProt Q9Y468)
# Sequence (Q9Y468 whole entry, looked up): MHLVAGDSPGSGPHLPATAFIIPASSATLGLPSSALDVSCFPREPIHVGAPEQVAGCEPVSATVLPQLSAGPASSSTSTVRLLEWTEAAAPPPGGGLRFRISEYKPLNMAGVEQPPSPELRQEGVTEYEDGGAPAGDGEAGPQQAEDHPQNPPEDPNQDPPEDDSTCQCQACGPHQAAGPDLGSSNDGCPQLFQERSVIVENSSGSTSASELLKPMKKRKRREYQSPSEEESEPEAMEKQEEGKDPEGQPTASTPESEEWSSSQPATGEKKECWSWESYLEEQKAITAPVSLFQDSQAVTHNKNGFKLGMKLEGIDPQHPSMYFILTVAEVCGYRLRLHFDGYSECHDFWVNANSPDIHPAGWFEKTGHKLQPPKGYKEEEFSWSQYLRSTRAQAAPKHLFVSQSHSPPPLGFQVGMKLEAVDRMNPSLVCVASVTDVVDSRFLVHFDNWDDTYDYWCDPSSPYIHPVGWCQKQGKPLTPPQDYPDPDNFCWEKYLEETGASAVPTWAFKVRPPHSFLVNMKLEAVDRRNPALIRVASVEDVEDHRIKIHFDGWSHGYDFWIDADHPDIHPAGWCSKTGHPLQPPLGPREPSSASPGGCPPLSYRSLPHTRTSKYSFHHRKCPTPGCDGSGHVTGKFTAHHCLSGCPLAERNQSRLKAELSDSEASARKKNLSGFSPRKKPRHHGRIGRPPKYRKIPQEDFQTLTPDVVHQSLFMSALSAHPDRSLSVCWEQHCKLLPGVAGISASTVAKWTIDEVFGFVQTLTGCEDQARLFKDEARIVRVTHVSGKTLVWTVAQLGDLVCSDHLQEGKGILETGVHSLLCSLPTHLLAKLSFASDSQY
# Experiment: qHTS Assay for the Inhibitors of L3MBTL1; also: nearly all actives have a fitted effect of over 60% in size
# Conditions: AlphaScreen L3MBTL1–H3K9me1 peptide binding; series mostly up to 57.1 µM
# How it was run: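 L3MBTL1 50 nM + b-AHA-H3(1-15)K9me1 75 nM, 30 min RT; compound added, 30 min RT; streptavidin donor/Ni-chelate acceptor beads 10 ug/mL each final, 30 min RT dark; AlphaScreen read.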
# Potency is read from the fitted curve at half-maximal effect.
Structure (SMILES),Potency,"activity, negative = inhibition"
CC(Cc1ccccc1)C(=O)N(C)Cc1ccccc1 (stereo not drawn),inactive,–
Cc1ccc(S(=O)(=O)NCCC(=O)OCC(=O)N(C)c2ccccc2)cc1,inactive,–
CCOC(=O)C(Cc1ccc(N)cc1)N1C(=O)c2ccccc2C1=O (stereo not drawn),inactive,–
Cc1c(C(=O)N/N=C/c2ccccc2)[nH]c2c([N+](=O)[O-])cccc12,inactive,–
O=C(Nc1ncccc1O)c1ccc(C(=O)c2ccccc2)cc1,inactive,–
COc1ccc(-c2nnc(SC(C)C(=O)NC3CC3)o2)cc1 (stereo not drawn),inactive,–
COc1ccc(Cc2nnc(NC(=O)c3ccc(OC)cc3OC)s2)cc1,–,1.66% [at 2.29 µM] (inactive)
CN(C)c1ccc(Nc2c3c4c(cccc4n(C)c2=O)C(=O)c2ccccc2-3)cc1,7.94 µM (active),–
CC(=O)C[C@H](O)CC(=O)[C@@H]1OC(=O)[C@@H](C)C/C=C\Cc2ccccc21,inactive,–
COc1cccc2c(C)c(C(=O)O)[nH]c12,25.1 µM (active),–
CCCCC[C@@H]1C=C(C(=O)O)[C@H](c2ccc(C#N)cc2)N1S(=O)(=O)c1ccc(C)cc1,inactive,–
CC[C@]12c3[nH]c4ccc(OC)cc4c3CCN1C(=O)C(CC(=O)NCCN1CCOCC1)C[C@@H]2C(=O)N1CCN(C(=O)C2CC2)CC1 (stereo partly drawn),inactive,–
CC1CN(C(=O)c2ccc([N+](=O)[O-])s2)CC(C)O1 (stereo not drawn),inactive,–
COc1ccc2c(C(=O)c3ccc(C)cc3)n(CCC(N)=O)[n+]([O-])c2c1,inactive,–
CCCc1nc2c(c(=O)c3ccccc3n2C)c(=O)n1-c1cc(C)cc(C)c1,inactive,–
COc1ccccc1N1CC(C(=O)NCCN2C(=O)S/C(=C\c3cccnc3)C2=O)CC1=O (stereo not drawn),inactive,–
Cc1cccc(N=C2SC(C)CN2C(=O)CN2C(=O)NC3(CCCC3)C2=O)c1 (stereo not drawn),inactive,–
Clc1ccccc1CSc1nnc(-c2ccco2)c(-c2ccco2)n1,8.91 µM (active),–
CC(C)Cn1c(SCC(=O)Nc2ccc(Cl)cc2F)nc(O)cc1=O,inactive,–
Cc1csc(SCC(=O)N(c2ccccc2)C(C)C)n1,inactive,–
CCN(CC)C(CNC(=O)CSc1nnnn1-c1cccc(F)c1)c1ccco1 (stereo not drawn),inactive,–

Structure (SMILES),Potency,"activity, negative = inhibition"
C=C1c2c(Cl)ccc(O)c2C(O)=C2C(=O)[C@]3(O)C(O)=C(C(N)=O)C(=O)[C@@H](N(C)C)[C@@H]3[C@@H](O)C12 (stereo partly drawn),0.447 µM (active),–
CC(=O)N(O)CCCCCNC(=O)CCC(=O)N(O)CCCCCNC(=O)CCC(=O)N(O)CCCCCNC(=O)CCC(=O)O,inactive,–
Cc1ccc(NC(=O)CCNC(=O)c2ccc([N+](=O)[O-])cc2)cc1S(=O)(=O)N1CCOCC1,inactive,–
Cc1ccc(C)n1C(Cc1ccccc1)C(=O)O (stereo not drawn),5.62 µM (active),–
Cc1ccc(N=C2NC(=O)/C(=C/C=C/c3ccco3)S2)cc1C,22.4 µM (active),–
COC(=O)[C@]1(C)CCC[C@@]2(C)C3CC[C@]4(OC(C)=O)C[C@@]3(CCC21)CC4=NO (stereo partly drawn),inactive,–
O=C(COC(=O)c1ccc(O)cc1)Nc1nccs1,inactive,–
COc1ccc(N=C(C)c2sc3ccccc3c2O)cc1,inactive,–
O=C(COc1coc(CN2CCN(c3ccccc3)CC2)cc1=O)N1CCc2ccccc21,inactive,–
COCCCn1c2nc3ccccc3nc2c2c(=O)n(Cc3ccc(Cl)cc3)c(C)nc21,inactive,–
Cc1cc(=O)[nH]c(Nc2cccc(Br)c2)n1,inactive,–
COc1ccc(CCNC(=S)N2CCN(S(=O)(=O)c3ccc(F)cc3)CC2)cc1,inactive,–
CSc1nnc(SCc2nc3sc(C(=O)O)c(C)c3c(=O)[nH]2)s1,3.16 µM (active),–
CCOC(=O)N1CCN(C(=O)c2ccccc2SCC(=O)NCC2CCCCC2)CC1,inactive,–
CC(=O)c1c(C)[nH]c(C(=O)COc2ccc3c(C)cc(=O)oc3c2)c1C,inactive,–
Cc1nc2ccccc2c(=O)n1Cc1ccc([N+](=O)[O-])cc1,inactive,–
CCOc1ccc(NC(=O)c2ccc(NC(=O)COC(=O)c3ccc(NC(=O)CC#N)cc3)cc2)cc1,1.58 µM (active),–
COC(=O)c1ccc(CNC(=O)c2ccc(S(=O)(=O)N3CCCCCC3)cc2)cc1,inactive,–
CC(C)(C)c1ccc(NC(=O)NCc2ccco2)cc1,inactive,–
O=[N+]([O-])c1ccc2c(c1)Nc1nc3ccccc3nc1N2,inactive,–
COc1ccc(NC(=O)Nc2ccc3nsnc3c2)cc1,inactive,–

Structure (SMILES),Potency,"activity, negative = inhibition"
CCCCOC(=O)Nc1nnc(CC(=O)NCc2ccccc2)s1,inactive,–
CCOC(=O)/C=c1\s/c(=C\c2ccccc2OC)c(=O)n1CC(=O)N1CCOCC1,inactive,–
CCCN=C1N(C)C[C@@H]2[C@@H]3C(=O)N(Cc4ccccc4)C(=O)[C@@H]3[C@](C)(C(=O)OC)N12,inactive,–
COc1ccc(Cc2nnc(N/N=C/c3ccccc3O)[nH]c2=O)cc1OC,8.91 µM (active),–
Cc1ccc(OCC(=O)NC(C)c2ccccc2)cc1C (stereo not drawn),inactive,–
Cn1nnnc1SCC(=O)Nc1cccc(S(=O)(=O)N2CCCCC2)c1,inactive,–
O=c1ccc2c(-c3ccccc3S(=O)(=O)O)c3ccc(O)c(O)c3oc-2c1O,0.251 µM (active),–
CC[C@]12c3[nH]c4ccc(Cl)cc4c3CCN1C(=O)[C@@H](CC(=O)NCCN1CCOCC1)C[C@@H]2C(=O)N1CCN(C(=O)C2CC2)CC1,inactive,–
O=C(NCc1ccccn1)c1cc(-c2ccccc2Cl)on1,inactive,–
Cc1ccc(/C=C/C(=O)Nc2ccc([N+](=O)[O-])c(NC(=O)/C=C/c3ccc(C)o3)c2)o1,22.4 µM (active),–
CCOc1ccc(NC(=O)CCC(=O)N/N=C/c2ccc([N+](=O)[O-])s2)cc1,inactive,–
COc1ccc(C(=O)CSc2nnc(COc3ccccc3)n2Cc2ccco2)cc1,inactive,–
COc1ccccc1-c1sc2ccccc2c1C#CC1(O)CCCCC1,inactive,–
CSc1nc(-c2ccco2)nn1C(=O)CCc1ccccc1,inactive,–
CCCn1c(C)cc(/C=C(\C#N)C(=O)OCC(=O)N(C)c2c(N)n(Cc3ccccc3)c(=O)[nH]c2=O)c1C,inactive,–
CCOc1ccc(C(=O)Nc2ccncc2)cc1,inactive,–
CCn1c(=S)[nH]c2cc(S(=O)(=O)N3CCOCC3)ccc21,inactive,–
CCOC(=O)c1c(C)[nH]c(C(=O)NCc2ccccc2OC)c1C,inactive,–
O=C1CSc2ccc(C(=O)NCc3ccccn3)cc2N1,inactive,–
CC(=O)Nc1ccc(C(=O)Nc2cccc(S(=O)(=O)NC3=NCCC3)c2)cc1,inactive,–
O=C(N/N=C/c1c(Cl)[nH]c2ccccc12)c1sc2ccccc2c1Cl,inactive,–
